Measurements from PubChem BioAssay (Tox21).
Results filed as inconclusive are left out. A call without a number means that no potency is given here. The source made the active and inactive calls. The call rests on the fitted dose curve; in most records, active means well fitted curve in the direction sought with a large enough effect in the repeat runs; inconclusive means weak or mixed curves; inactive means no such curve, though single readings can be large; an effect the other way counts as inactive or inconclusive.
Further: nearly all actives have a fitted effect of over 50% in size.

What follows are molecules tested against Voltage-gated inwardly rectifying potassium channel KCNH2 (Homo sapiens) (UniProt Q12809) (assay: Human Ether-a-go-go-Related Gene (hERG) channel small molecule antagonists: fluorescence cell-based qHTS assay (AID 1671200;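 further: hERG-expressing U2OS cells given a thallium stimulus after FluxOR II dye loading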)). Conditions: hERG-U2OS cells, FluxOR thallium flux fluorescence; series mostly up to 76.8 µM.
Voltage-gated inwardly rectifying potassium channel KCNH2 (Homo sapiens), sequence (Q12809 whole entry, looked up): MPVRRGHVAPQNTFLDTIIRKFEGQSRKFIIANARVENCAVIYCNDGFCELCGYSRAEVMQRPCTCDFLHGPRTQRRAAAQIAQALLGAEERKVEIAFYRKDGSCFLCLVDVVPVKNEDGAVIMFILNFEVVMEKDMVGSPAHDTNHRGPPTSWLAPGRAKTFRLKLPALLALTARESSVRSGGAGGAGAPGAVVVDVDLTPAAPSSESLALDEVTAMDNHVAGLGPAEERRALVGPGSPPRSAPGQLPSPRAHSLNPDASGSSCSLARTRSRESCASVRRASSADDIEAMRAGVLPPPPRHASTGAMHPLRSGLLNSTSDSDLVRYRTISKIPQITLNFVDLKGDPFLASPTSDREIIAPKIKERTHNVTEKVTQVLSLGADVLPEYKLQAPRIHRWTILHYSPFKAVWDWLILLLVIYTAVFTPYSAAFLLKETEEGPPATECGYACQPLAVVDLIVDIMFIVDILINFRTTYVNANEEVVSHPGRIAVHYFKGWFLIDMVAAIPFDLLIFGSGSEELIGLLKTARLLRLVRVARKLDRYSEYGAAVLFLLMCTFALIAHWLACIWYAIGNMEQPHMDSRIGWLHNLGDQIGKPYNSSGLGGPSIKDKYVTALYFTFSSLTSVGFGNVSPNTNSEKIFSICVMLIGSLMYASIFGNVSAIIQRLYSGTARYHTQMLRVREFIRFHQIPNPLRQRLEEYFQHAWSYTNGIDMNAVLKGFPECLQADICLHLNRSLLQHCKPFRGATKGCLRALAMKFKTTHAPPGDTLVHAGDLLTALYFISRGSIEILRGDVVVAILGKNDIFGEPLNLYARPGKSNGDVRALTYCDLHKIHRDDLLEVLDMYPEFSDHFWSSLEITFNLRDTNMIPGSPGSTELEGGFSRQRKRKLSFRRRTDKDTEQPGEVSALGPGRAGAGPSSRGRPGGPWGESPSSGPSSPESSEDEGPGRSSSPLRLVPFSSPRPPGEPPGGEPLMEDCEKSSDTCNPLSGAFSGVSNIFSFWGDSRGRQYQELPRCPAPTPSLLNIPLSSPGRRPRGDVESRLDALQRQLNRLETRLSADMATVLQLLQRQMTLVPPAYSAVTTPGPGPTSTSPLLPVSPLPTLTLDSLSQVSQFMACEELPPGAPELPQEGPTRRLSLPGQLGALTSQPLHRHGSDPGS
How it was run: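 Read-out: thallium influx as a surrogate for potassium, tracked as fluorescence (480 nm ex/540 nm em) every second for 2 min after Stimulus Buffer addition in dye-loaded hERG-U2OS cells.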
For `COc1cc(C)c(Cc2cnc(N)nc2N)cc1OC`, the Potency was “inactive”.
In the case of `CC(C)(C)N`, the Potency is reported as “inactive”.
With `O=C(O)c1ccc(O)c(O)c1` the Potency was “inactive”.
`O=C(Cl)c1cc(Cl)cc(Cl)c1` was tested, and the Potency was “inactive”.
`C1=COCCC1` was tested, and the Potency was “inactive”.
For `CCCCCCCCCCCCCCCCN`, the Potency was “inactive”.
In the case of `CCCCCCCCCCCCCCCCCCCl`, the activity change, negative = inhibition is reported as 6.07% [at 6.97 µM] (inactive).
In the case of `CC1(C)CC(=O)CC(C)(C)N1`, the Potency is reported as “inactive”.
In the case of `C[Si](C)(C)O[Si](C)(C)O[Si](C)(C)C`, the Potency is reported as “inactive”.
For `O=[N+]([O-])c1cccc(I)c1`, the Potency was “inactive”.
In the case of `O=C(Nc1ccc2c(c1)Cc1ccccc1-2)C(F)(F)F`, the Potency is reported as “inactive”.
`Cc1c(-c2cccnc2)c2ccccc2n1CCCCC(=O)O` was tested, and the Potency was “inactive”.

These molecules were tested against Cytochrome P450 3A4 (Homo sapiens) (UniProt P08684) (assay: Cytochrome P450 Family 3 Subfamily A Member 4 (CYP3A4) small molecule antagonists: luciferase reporter qHTS assay (AID 1671201; further: potency means the concentration at half of the fitted maximal effect)). Conditions: P450-Glo CYP3A4 enzyme, luciferin luminescence, 1 h; series mostly up to 115 µM.
Cytochrome P450 3A4 (Homo sapiens), sequence (P08684 whole entry, looked up): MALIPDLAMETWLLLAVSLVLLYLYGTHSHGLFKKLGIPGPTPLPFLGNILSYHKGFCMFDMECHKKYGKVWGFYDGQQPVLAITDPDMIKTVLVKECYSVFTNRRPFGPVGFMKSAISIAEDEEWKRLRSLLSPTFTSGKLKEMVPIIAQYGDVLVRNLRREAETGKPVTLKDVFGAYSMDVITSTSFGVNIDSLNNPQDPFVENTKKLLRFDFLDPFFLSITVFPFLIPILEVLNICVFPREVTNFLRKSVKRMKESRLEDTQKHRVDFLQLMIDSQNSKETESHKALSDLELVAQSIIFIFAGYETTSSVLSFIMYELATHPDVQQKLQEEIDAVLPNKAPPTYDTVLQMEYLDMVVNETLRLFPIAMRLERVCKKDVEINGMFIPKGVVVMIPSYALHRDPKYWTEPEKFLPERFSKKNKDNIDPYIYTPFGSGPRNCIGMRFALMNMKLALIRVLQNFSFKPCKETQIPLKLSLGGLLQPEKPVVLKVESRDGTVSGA
How it was run: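 Luminescent readout (RLU) proportional to CYP3A4 activity, from luciferin generated off a proluciferin substrate. Enzyme–substrate mix plus compound 10 min at room temp, NADPH regeneration 1 h, detection reagent 20 min.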
`[O-][n+]1ccc(Cl)cc1` was tested, and the Potency was “inactive”.
In the case of `O=C(O)c1ccc2c(c1)nc(C(=O)NC1CCN(C3CC3)CC1)n2Cc1cc(-c2ccc(Cl)s2)on1`, the activity change, negative = inhibition is reported as 1.57% [at 23.6 µM] (inactive).
With `CCCC(=O)OCc1ccccc1` the Potency was “inactive”.
`O=C(O)c1ccccc1[N+](=O)[O-]` was tested, and the Potency was “inactive”.
`O=c1c2ccccc2oc2ccccc12` was tested, and the Potency was “inactive”.
With `CCOc1ccc2c(c1)C(C)CC(C)(C)N2` (stereo not given) the Potency was 7.96 µM (active).
In the case of `NC(=O)c1ccccc1`, the Potency is reported as “inactive”.
In the case of `CC(C(=O)O)c1ccc2c(c1)Cc1cccnc1O2` (stereo not given), the Potency is reported as “inactive”.
`Clc1cc(Cl)c2c(c1)N=C1CCCCCN1C2` was tested, and the Potency was “inactive”.
For `CCCC1CCCC(=O)O1` (stereo not given), the Potency was 39.9 µM (active).
In the case of `CCCCCCCCCCCCSCCOCCO`, the Potency is reported as “inactive”.
For `CCCCCCOC(=O)c1ccccc1`, the Potency was “inactive”.
`CCOc1ccccc1O` was tested, and the Potency was “inactive”.
`FC1(F)C(F)(F)C(F)(F)C2(F)C(F)(C1(F)F)C(F)(F)C(F)(F)C1(F)C(F)(F)C(F)(F)C(F)(F)C(F)(F)C12F` (stereo not given) was tested, and the Potency was “inactive”.
In the case of `CCCCCCCCS`, the Potency is reported as “inactive”.
In the case of `CCCCOC(=O)CC#N`, the Potency is reported as “inactive”.
With `O=C1C=CCCC1` the Potency was “inactive”.
With `O=C1OC(=O)C2CC=CCC12` (stereo not given) the Potency was “inactive”.
For `COC=O`, the activity change, negative = inhibition was 11.4% [at 10.5 µM] (inactive).
In the case of `CC(CCl)OC(C)CCl` (stereo not given), the Potency is reported as “inactive”.
With `Nc1ccc(-c2ccc(F)cc2)cc1` the Potency was 11.2 µM (active).
For `SCCOCCOCCS`, the Potency was 17.8 µM (active).
With `CCCC1CCOC(C)S1` (stereo not given) the Potency was “inactive”.
In the case of `CCCC(=O)OCCC(C)C`, the Potency is reported as “inactive”.
In the case of `CC(C(=O)O)c1ccc(/C=C2\CCCCC2=O)cc1` (stereo not given), the Potency is reported as “inactive”.
With `O=C(O)c1c2ccccc2cc2ccccc12` the Potency was “inactive”.
In the case of `COc1cc(C)c(Cc2cnc(N)nc2N)cc1OC`, the Potency is reported as “inactive”.
For `CC(C)(C)N`, the Potency was “inactive”.
In the case of `O=C(O)c1ccc(O)c(O)c1`, the Potency is reported as “inactive”.
`O=C(Cl)c1cc(Cl)cc(Cl)c1` was tested, and the Potency was “inactive”.
For `C1=COCCC1`, the Potency was “inactive”.
`CCCCCCCCCCCCCCCCN` was tested, and the Potency was “inactive”.
For `CCCCCCCCCCCCCCCCCCCl`, the activity change, negative = inhibition was -1.1% [at 10.5 µM] (inactive).
With `CC1(C)CC(=O)CC(C)(C)N1` the Potency was “inactive”.
For `C[Si](C)(C)O[Si](C)(C)O[Si](C)(C)C`, the Potency was “inactive”.
In the case of `O=[N+]([O-])c1cccc(I)c1`, the Potency is reported as “inactive”.
`O=C(Nc1ccc2c(c1)Cc1ccccc1-2)C(F)(F)F` was tested, and the Potency was “inactive”.
In the case of `Cc1c(-c2cccnc2)c2ccccc2n1CCCCC(=O)O`, the Potency is reported as 5.03 µM (active).
